# Assay results published in ChEMBL document CHEMBL4513216, “Probing the Open Global Health Chemical Diversity Library for Multistage-Active Starting Points for Next-Generation Antimalarials” (ACS Infect Dis, 2020).
# About 8,600 (12%) of roughly 69,000 compounds showed an effect of 50% or more. The full list was thinned out, with strong results kept by preference.
# Tested on: Plasmodium berghei
# Assay: Screen against P. berghei liver stage (PbLuc), transformed with Luciferase, at 10uM
# Format: functional, HepG2
# Settings: tested at 10 uM
row,SMILES,INHIBITION [%]
1,CCCc1noc(C(C)N2CCN(Cc3nc(C)c(C)o3)CC2)n1 (stereo not drawn),-12.25
2,c1cncc(-c2ccc3c(c2)CCC32CCNCC2)c1,57.1
3,O=C(c1cnccn1)N1CCN(CC2CC2)c2ncccc2C1,-21.1
4,CN(C)S(=O)(=O)N1CCN(c2ccnc(N3CCCC3)n2)CC1,5.14
5,O=C(c1ccccn1)N1C[C@H]2CC[C@@H](C1)N(C(=O)CCN1CCCC1)C2,50.3
6,Cc1cccc(CN2CCc3ncnc(N4CCOCC4)c3CC2)n1,-9.86
7,COc1ccc(Cl)cc1CS(=O)(=O)Cc1noc(C)n1,34.7
8,COc1ccc(CN(C)CC(O)COCc2ccccc2Cl)c(OC)c1 (stereo not drawn),48.2
9,O=S(=O)(C1CC1)N1CCC2(CC1)CN(Cc1nccs1)CCO2,23.3
10,NC(=O)c1ccnc(N2CCCC(CO)(Cc3ccc(F)cc3)C2)c1 (stereo not drawn),43.5
11,COCCN1C[C@@H]2CC[C@H]1CN(C(=O)CCc1c(C)nn(C)c1C)C2,27.5
12,O=C1Nc2ccccc2NC12CCN(c1cccc(C(F)(F)F)n1)CC2,76
13,Cc1nc(C)c(C(=O)NCCNC(=O)Cc2ccc(F)cc2)s1,-29.9
14,CCOc1cccc(C2CC(=O)NCc3nc(N)sc32)c1 (stereo not drawn),42.2
15,CS(=O)(=O)NC1CCN(C(=O)NCc2ccccn2)CC1,-27.9
16,O=C(Nc1cccnc1N1CCSCC1)c1cc2c(s1)CCCCC2,19.8
17,CCCNCc1cn(Cc2ccccc2)nc1-c1cccnc1,16.5
18,CNC(=O)[C@@H]1[C@@H](c2ccccc2)CN2CCN(Cc3ccco3)C[C@H]12,57
19,C=C(Cl)CN1CCC(C(=O)c2cc(F)ccc2F)CC1,17.8
20,CN(CCOc1cccc(S(C)(=O)=O)c1)c1ccccc1,81.1
21,CCC(NC(=O)c1cc(CC(C)C)nn1C)c1cccc(C)n1 (stereo not drawn),86.7
22,O=C(Nc1ccccc1)N1C[C@@H]2C[C@H](C(=O)N3CCOCC3)[C@H](C1)O2,55.4
23,CC(=O)NCCc1ccc(S(=O)(=O)Nc2ccc(C)c(F)c2)s1,32.3
24,Cc1ccc(CNc2cc(N3CCCC3CO)ncn2)s1 (stereo not drawn),-23.9
25,O=C(NCC1Cn2nnc(-c3ccccc3)c2CO1)c1ccc[nH]1 (stereo not drawn),-29
26,OC1CCN(c2ccnc3c(F)cc(Br)cc23)CC1,16.6

row,SMILES,INHIBITION [%]
1,Cc1cnc(N2CCCC(O)C2)nc1-c1ccnn1C (stereo not drawn),16.6
2,Cn1cc(CCNC(=O)N2CCCC(Cc3nccn3C)C2)cn1 (stereo not drawn),33
3,COCCN1CCCCC12CC(=O)N(c1cccc(C#N)c1)C2 (stereo not drawn),61.1
4,Cc1cc(C(=O)NCC(C)C)nn1C,37.9
5,Cc1cc2c(cc1Cl)C=CC1(CCN(CC(=O)NC3CCCC3)CC1)O2,80
6,Cc1ccc([C@@]2(O)CC[C@@H]3CN(S(=O)(=O)c4cn(C)nc4C)C[C@@H]32)cc1,32.8
7,CCN(C)S(=O)(=O)N[C@H]1CN(c2ccc(F)cn2)C[C@@H]1C(C)C,64.5
8,CCCNC(=O)C1CCN(CC(O)c2ccc(C(F)(F)F)cc2)CC1 (stereo not drawn),51.6
9,COc1cccc(CN(C)CCCn2cnc3c(N)ncnc32)c1,9.84
10,COc1ccccc1CC(=O)NC(C)c1nc2cccnc2n1C(C)C (stereo not drawn),-29.8
11,CN(C)Cc1csc(-c2nccn2CCc2cccnc2)c1,59.1
12,O=C(c1ccncc1F)N1CCc2ncnc(C3CC3)c2CC1,-2.72
13,COc1ccc(CCC(=O)N2CCN(c3nc(C)ns3)CC2)cc1,6.7
14,CCC(=O)N1CC[C@H]2[C@H](C[C@@H](Cn3cccn3)N2c2nccs2)C1,21.6
15,CCc1cc(CNC(=O)c2cc(NC(=O)C(C)C)ccc2Cl)[nH]n1,21.2
16,COc1cc(C2(C(=O)N3CCCC(n4cncn4)C3)CC2)ccc1C (stereo not drawn),-7.81
17,Cc1cc(C(=O)NC(C)Cc2ccc(N(C)C)cc2)n(C)n1 (stereo not drawn),44.7
18,NC1(C(=O)NCC2CCCN(Cc3ccccc3F)C2)CCCC1 (stereo not drawn),42.4
19,COc1ccc(C2=NOC(C#N)C2)cc1 (stereo not drawn),15.9
20,Cc1cnc(CN(C)C2CCN(Cc3nc4ccccc4o3)C2)o1 (stereo not drawn),13.3
21,CN(C)CC(=O)N1CCc2ncnc(-c3cncnc3)c2CC1,6.83
22,c1cnn(CC2CCCCN2Cc2nc(-c3ccsc3)no2)c1 (stereo not drawn),0.914
23,CN(C)C(=O)CNC(=O)CCn1ncc2c(Cl)cccc21,-15.8
24,CN(C)C(=O)c1n[nH]c2c1CN(CC1CCCCC1)C2,25.6
25,O=C(Nc1cccnc1)[C@H]1C[C@H]2OCC[C@H]2N(C(=O)c2ccsc2)C1,3.41
26,Cc1cc(C(=O)N(C)C)nc(C2(C)CCCN2c2ccnc(C)n2)n1 (stereo not drawn),-41.025

row,SMILES,INHIBITION [%]
1,COC1CCN(c2ccc(NC(=O)Cn3cccc3)cc2)CC1,14.2
2,COc1cc(-n2cccc2)c(Cl)cc1C(N)=O,-90.8
3,COc1ccc2c(c1)NC(C1CCN(C(=O)C3CC3)CC1)NS2(=O)=O (stereo not drawn),-30.9
4,Cc1ccnn1CCC(=O)N1C[C@@H]2CC[C@H]1CN(CC(=O)N(C)C)C2,55.6
5,O=C(O)c1ccc(C2CCCN(Cc3ccc(-c4cc[nH]n4)o3)C2)cc1 (stereo not drawn),-10.4
6,COCCn1cc(NC(=O)NCC2CCN(c3ccccc3)C2)cn1 (stereo not drawn),22.8
7,Cc1ccc(NC2CCN(C(=O)c3ccnc(N(C)C)c3)CC2)nn1,-115
8,O=C(Nc1cccnc1)C1=Cc2ccccc2OC1,-25
9,Cc1c(CN2CCOCC2)c(O)n(CCc2ccccc2)c(=O)c1C#N,6
10,CC(C)C1CN(S(=O)(=O)N2CCCC2)CCCN1Cc1ccc(F)cc1 (stereo not drawn),65.3
11,CCCc1nc(NCCOC)c2c(n1)c(C)nn2CC,17
12,CCc1nc(CN2CCCN(C(=O)CCc3ccco3)CC2)cs1,73.1
13,CC(C)(C)c1nc(CN2CCOC(Cn3cncn3)C2)cs1 (stereo not drawn),44.3
14,CCS(=O)(=O)NC[C@]12COC[C@H]1CN(Cc1cc(C)on1)C2,18.8
15,O=C(NCC1CCC(c2ccnc3ncnn23)CC1)C1CC1 (stereo not drawn),21.1
16,Cc1cc(CNC2CCCN(Cc3noc(C4CC4)n3)C2)on1 (stereo not drawn),46.2
17,Oc1cc(C2CCCCN2C2CCCC2)nc(-c2ccncc2)n1 (stereo not drawn),16.5
18,NC(=O)COc1ccc(CN2CCC(O)(CN3CCCCC3)C2)cc1Cl (stereo not drawn),50.5
19,Cc1ccc(CN2C[C@@H]3C[C@H](C(=O)NCc4cccnc4)[C@H](C2)O3)o1,39.3
20,Cc1ccc(C(=O)N2C[C@@H]3CCN(c4cccnc4)C[C@@H]3C2)cn1,19.4
21,CC(NC(=O)NCCCn1cccn1)c1ccc2c(c1)OCCCO2 (stereo not drawn),-6.7
22,COc1ncc(CN(CCN(C)C)Cc2ccc(C)s2)cn1,63.8
23,CCn1cc(CN2CCCC(COc3ccc(F)cc3)C2)cn1 (stereo not drawn),74
24,CC(O)(CNc1ccc(Cl)c(C#N)n1)c1ccsc1 (stereo not drawn),-20.3
25,Cc1ccc(NCc2nc3n(n2)CCCCC3)c(C)c1,2.69
26,CCc1ncc2c(n1)CN(Cc1nc(-c3ccccn3)no1)CC2,47.1

row,SMILES,INHIBITION [%]
1,COCc1cncc2c1CCN(C(=O)c1cccc(C#N)c1)C2,14.9
2,O=C1CSC(C(F)(F)F)c2c(O)nn(C3CCCC3)c2N1 (stereo not drawn),13.1
3,Cc1cc(CN(C)C(=O)CN2CC3(CCNCC3)OC2=O)n(C)n1,64.8
4,Cn1ccnc1CN1CCC(CCCc2ccccn2)(C(N)=O)CC1,-20.6
5,CC(NC(=O)N(C)CCCOc1ccccc1)c1nncn1C (stereo not drawn),0.914
6,Cc1nc(C)c(C(=O)N2CCN(CCOc3ccccc3C)CC2)o1,66.3
7,NC(=O)c1cc(NC(=O)N2CCOCC2)ccc1F,33.5
8,COc1cc(N2C[C@H]3CN(CCN4CCCC4)C(=O)[C@H]3C2)ncn1,17.2
9,CCc1ccc(C2COCCN2C(=O)Nc2cccc(C(C)=O)c2)o1 (stereo not drawn),-2.9
10,Cc1ncnc(N2CCCN(c3nc4ccccc4s3)CC2)c1C,89.6
11,O=C1CC(N(C(=O)CCc2cc(F)ccc2F)C2CC2)C(=O)N1 (stereo not drawn),22.2
12,O=C(c1cccnc1O)N1CCN(CCc2cccs2)CC1,20.45
13,O=C(NCCCO)C1(CC2CC(c3ccc(F)cc3)=NO2)CCOCC1 (stereo not drawn),36
14,COCCN(Cc1ccc(F)cc1Cl)C(=O)c1ccc(=O)[nH]n1,16.6
15,Cc1nn(C)c(C)c1C1CCCN1Cc1nc2ccccc2c(=O)[nH]1 (stereo not drawn),-33.7
16,COc1ccc(CN2CCc3c(CNC(=O)CC#N)nn(C)c3C2)cc1,29.8
17,CC(C)c1noc(CCCC(=O)NC2CCS(=O)(=O)C2)n1 (stereo not drawn),-7.46
18,Cc1cnc2n(c1=O)CC(C(=O)Nc1ccccc1Cl)CS2 (stereo not drawn),-17
19,CN1CCCC1CNC(=O)CCCOc1ccc(Cl)cc1 (stereo not drawn),24.665
20,CC(C)OCc1ncn2c1CN(CCO)CCC2,0.804
21,Cc1nc(Nc2cnccn2)cc(C2CCN(CCO)C2)n1 (stereo not drawn),23.2
22,COCc1ccccc1C(=O)OCc1noc(C)n1,9.63
23,CCN(CC1CN(Cc2c(C)noc2C)CCO1)c1cccnn1 (stereo not drawn),44.9
24,O=C(Cc1cccs1)N1C[C@@H]2CN(Cc3ccoc3)CCO[C@@H]2C1,24.1
25,c1cncc(N2CCCn3nnc(CN4CCCCC4)c3C2)c1,70.3
